Source: the supplement of paper PMC6089552
About 300 (9.4%) of roughly 3,200 compounds showed activity. The sample holds actives, similar compounds and a random draw of the others, so the mix is not that of the screen.

Tested on: A673/TR/shEF
Test: cell viability (LOESS-normalised, relative to median of negative controls) (log2 ratio); higher = more viable cells (less compound effect), active = hit call of the paper (over 3 MAD below the median)
Details: treatment time: 72 h
In short: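 For three days, A673/TR/shEF Ewing sarcoma cells in 384-well plates (1,500 per well) were treated with library compounds at two or more concentrations or with DMSO controls, after doxycycline had been added or withheld 24 h beforehand to induce EWS-FLI1 shRNA knockdown. Viability was read by CellTiter-Glo luminescence on an Envision reader. The data were LOESS-corrected per plate, divided by the median of negative controls and log2-transformed.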

[1] = 0.25 µM, library screen: screen1, EWS-FLI1 expression: high (no doxycycline)
[2] = 0.25 µM, library screen: screen1, EWS-FLI1 expression: low (doxycycline-induced shRNA knockdown)
[3] = 2.5 µM, library screen: screen1, EWS-FLI1 expression: high (no doxycycline)
[4] = 2.5 µM, library screen: screen1, EWS-FLI1 expression: low (doxycycline-induced shRNA knockdown)
[5] = 0.25 µM, library screen: screen2, EWS-FLI1 expression: high (no doxycycline)
[6] = 0.25 µM, library screen: screen2, EWS-FLI1 expression: low (doxycycline-induced shRNA knockdown)
[7] = 2.5 µM, library screen: screen2, EWS-FLI1 expression: high (no doxycycline)
[8] = 2.5 µM, library screen: screen2, EWS-FLI1 expression: low (doxycycline-induced shRNA knockdown)
[9] = 0.103 µM, library screen: screen3, EWS-FLI1 expression: high (no doxycycline)
[10] = 0.103 µM, library screen: screen3, EWS-FLI1 expression: low (doxycycline-induced shRNA knockdown)
[11] = 0.308 µM, library screen: screen3, EWS-FLI1 expression: high (no doxycycline)
[12] = 0.308 µM, library screen: screen3, EWS-FLI1 expression: low (doxycycline-induced shRNA knockdown)
[13] = 0.926 µM, library screen: screen3, EWS-FLI1 expression: high (no doxycycline)
[14] = 0.926 µM, library screen: screen3, EWS-FLI1 expression: low (doxycycline-induced shRNA knockdown)
[15] = 2.8 µM, library screen: screen3, EWS-FLI1 expression: high (no doxycycline)
[16] = 2.8 µM, library screen: screen3, EWS-FLI1 expression: low (doxycycline-induced shRNA knockdown)
[17] = 8.3 µM, library screen: screen3, EWS-FLI1 expression: high (no doxycycline)
[18] = 8.3 µM, library screen: screen3, EWS-FLI1 expression: low (doxycycline-induced shRNA knockdown)
[19] = 25 µM, library screen: screen3, EWS-FLI1 expression: high (no doxycycline)
[20] = 25 µM, library screen: screen3, EWS-FLI1 expression: low (doxycycline-induced shRNA knockdown)

Measured: cell viability (log2)

COc1cc(C2NC(=O)NC(C)=C2C(=O)Nc2cccc(Cl)c2)cc(OC)c1OC (stereo not drawn)
inactive: [1] 0.0796 | [2] 0.0843 | [3] 0.0754 | [4] -0.0585

O[Si](CCCN1CCCCC1)(c1ccc(F)cc1)C1CCCCC1 (stereo not drawn)
inactive: [5] 0.132 | [6] 0.0854 | [7] 0.109 | [8] 0.178

Cc1c(NC(=O)Nc2ccc3ccccc3c2)c(=O)n(-c2ccccc2)n1C
inactive: [1] 0.0897 | [2] 0.113 | [3] 0.056 | [4] 0.16

O=C(c1ccc(F)cc1)C1CCN(CCn2c(=O)[nH]c3ccccc3c2=O)CC1
active: [5] -0.282 | [6] -0.245 | [7] -2.12 | [8] -2.83

Cc1nc2ccccn2c(=O)c1CCN1CCC(C(=O)c2ccc(F)cc2)CC1
inactive: [1] 0.119 | [2] 0.184 | [5] 0.229 | [6] 0.127 | [3] 0.124 | [4] 0.101 | [7] 0.243 | [8] 0.107

CC1(C)C(=O)N(CCN2CCC(C(=O)c3ccc(F)cc3)CC2)c2ccccc21
inactive: [9] -0.034 | [10] 0.0315 | [5] 0.081 | [6] 0.0775 | [11] 0.05 | [12] 0.0455 | [13] 0.00913 | [14] 0.0245 | [7] 0.0771 | [8] 0.0581 | [15] -0.0171 | [16] 0.0924 | [17] -0.00458 | [18] 0.0164 | [19] 0.0894 | [20] 0.0236

COc1ccc2c(c1)CC[C@@H]1[C@@H]2CC[C@]2(C)[C@@H](NCCCCCCN3C(=O)CCC3=O)CC[C@@H]12
inactive: [5] 0.149 | [6] 0.104 | [7] 0.246 | [8] 0.108

COc1cccc2c(C)cc(=O)[nH]c12
inactive: [1] 0.0638 | [2] 0.0801 | [3] 0.144 | [4] 0.0702

C[C@@H]1CCC2[C@@H](C)[C@@H](O)O[C@@H]3OC4(C)CC[C@@H]1[C@@]23OO4 (stereo partly drawn)
inactive: [1] 0.104 | [2] 0.00583 | [3] 0.029 | [4] -0.122

CN(C)c1ccc(C=C2SC(=S)N(c3ccc(F)cc3)C2=O)cc1
inactive: [1] 0.0645 | [2] 0.154 | [3] 0.09 | [4] 0.192

C=CC(C)(C)c1c2c(c(O)c3c(=O)c4ccc(O)c(O)c4oc13)C=CC(C)(C)O2
inactive: [1] -0.0194 | [2] 0.182 | [3] -0.0746 | [4] 0.15

CC1C(=O)CC2CC1C2(C)C (stereo not drawn)
active: [1] -0.106
inactive: [2] 0.0655 | [3] 0.091 | [4] 0.103

NC(=O)c1ccccc1NC(=O)c1cc2ccccc2o1
inactive: [1] 0.112 | [2] 0.167 | [3] 0.0735 | [4] 0.103

O=C(O)CCCCCCCCCCCCC1C=CCC1 (stereo not drawn)
inactive: [1] 0.109 | [2] -0.0641 | [3] 0.133 | [4] 0.00345

CO[C@H]1C[C@H](O[C@@H]2/C(C)=C/C[C@@H]3C[C@@H](C[C@]4(CC[C@H](C)[C@@H](C5CCCCC5)O4)O3)OC(=O)[C@@H]3C=C(C)/C(=N/O)[C@H]4OC/C(=C\C=C\[C@@H]2C)[C@]43O)O[C@@H](C)[C@@H]1O
inactive: [1] 0.0971 | [2] 0.0732 | [3] 0.0965 | [4] 0.0106

CCC(C)[C@H]1O[C@]2(CC[C@@H]1C)CC1C[C@@H](C/C=C(\C)[C@@H](O[C@H]3C[C@H](OC)[C@@H](OC4C[C@H](OC)[C@@H](O)[C@H](C)O4)[C@H](C)O3)[C@@H](C)/C=C/C=C3\CO[C@@H]4[C@H](O)C(C)=C[C@@H](C(=O)O1)[C@]34O)O2.CO[C@H]1CC(O[C@H]2[C@H](C)O[C@@H](O[C@@H]3/C(C)=C/C[C@@H]4CC(C[C@]5(CC[C@H](C)[C@@H](C(C)C)O5)O4)OC(=O)[C@@H]4C=C(C)[C@@H](O)[C@H]5OC/C(=C\C=C\[C@@H]3C)[C@]54O)C[C@@H]2OC)O[C@@H](C)[C@@H]1O (stereo partly drawn)
inactive: [9] 0.062 | [10] 0.111 | [5] 0.0727 | [6] 0.0714 | [11] -0.0408 | [12] 0.0112 | [13] -0.0851 | [14] -0.0397 | [8] -0.0072
active: [7] -0.104 | [15] -0.279 | [16] -0.285 | [17] -0.239 | [18] -0.115 | [19] -3.03 | [20] -1.99

Cc1cc(=O)c2c(O)c3c(cc2o1)OC(C)(C)CC3
inactive: [1] -0.0169 | [2] 0.014 | [3] 0.0268 | [4] 0.147

CCC[C@H]1CC2=C(C[C@@H](CC)CC3=C1C(=O)OC3=O)C(=O)OC2=O
inactive: [1] 0.0818 | [2] 0.0576 | [3] 0.117 | [4] 0.0649

Cc1sc2c(=O)n3c(nc2c1C(=O)NCCc1ccccc1)CCCCC3
inactive: [1] 0.129 | [2] 0.0568 | [3] 0.167 | [4] 0.136

CC(C)CCC[C@@H](C)C1CC[C@H]2[C@@H]3CCC4=CC(=O)C=C[C@]4(C)[C@H]3CC[C@]12C (stereo partly drawn)
inactive: [1] 0.107 | [2] 0.0599 | [3] 0.105 | [4] 0.0638

c1ccc([C@@H]2CCC[C@@H]2NC2=NCCCCCCCCCCC2)cc1
inactive: [5] 0.117 | [6] 0.0677 | [7] 0.18 | [8] 0.156

CC1(C)C[C@@]23C(=O)CC[C@@H](O)C2(C)CC[C@H]13 (stereo partly drawn)
inactive: [1] 0.0615 | [2] -0.0504 | [3] 0.0572 | [4] 0.0807

COc1c(O)cc(C2Oc3c(c(O)cc(O)c3[C@H]3c4c(O)cc(O)cc4O[C@H](c4ccc(O)cc4)[C@@H]3O)C[C@H]2O)cc1O (stereo partly drawn)
inactive: [9] -0.000188 | [10] 0.0292 | [11] -0.0295 | [12] -0.00938 | [13] 0.0249 | [14] 0.0493 | [15] -0.0107 | [16] 0.0655 | [17] 0.0329 | [18] 0.11 | [19] 0.0402 | [20] 0.209
